# In PubChem BioAssay AID933 (National Center for Advancing Translational Sciences (NCATS), 2007):
# Values joined by “and” are separate entries in the source; they are usually repeats but may differ in a detail not shown here. Equal entries are not always repeated. Records with an inconclusive call do not appear. Entries that show only a call come without a potency. Active and inactive are the calls of the source. Calls come from the whole dose curve; as a rule, active = well fitted activation curve with a large enough effect in the signal ratio, with a control signal flat; inconclusive = small, poorly fitted or top-dose-only effect, or a change in a side signal; inactive = flat fitted curve, though single readings scatter; the % refers to the signal ratio.
# Target: Thyrotropin receptor (Homo sapiens) (UniProt P16473)
# Sequence (P16473 whole entry, looked up): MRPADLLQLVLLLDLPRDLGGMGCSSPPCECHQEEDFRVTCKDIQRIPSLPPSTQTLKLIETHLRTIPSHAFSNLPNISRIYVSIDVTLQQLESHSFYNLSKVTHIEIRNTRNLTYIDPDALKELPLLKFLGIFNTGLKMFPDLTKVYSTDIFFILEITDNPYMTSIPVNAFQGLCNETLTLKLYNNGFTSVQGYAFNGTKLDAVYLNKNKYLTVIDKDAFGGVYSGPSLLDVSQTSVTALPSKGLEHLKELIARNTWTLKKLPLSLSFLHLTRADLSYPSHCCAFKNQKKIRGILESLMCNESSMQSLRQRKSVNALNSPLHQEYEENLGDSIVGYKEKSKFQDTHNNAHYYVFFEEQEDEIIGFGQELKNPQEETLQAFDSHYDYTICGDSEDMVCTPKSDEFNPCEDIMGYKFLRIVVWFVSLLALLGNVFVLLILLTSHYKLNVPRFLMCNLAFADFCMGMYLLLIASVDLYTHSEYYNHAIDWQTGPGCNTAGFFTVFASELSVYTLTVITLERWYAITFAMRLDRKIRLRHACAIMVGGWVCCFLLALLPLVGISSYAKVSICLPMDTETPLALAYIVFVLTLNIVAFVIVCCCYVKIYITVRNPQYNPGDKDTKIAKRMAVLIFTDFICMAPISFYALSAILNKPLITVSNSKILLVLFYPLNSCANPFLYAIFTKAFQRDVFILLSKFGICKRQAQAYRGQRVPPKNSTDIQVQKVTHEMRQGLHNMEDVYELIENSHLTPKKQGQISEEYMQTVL
# Experiment: Secondary Concentration-Response Assay for Agonists of the Thyroid Stimulating Hormone Receptor: HTRF Activity Detection;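 for activation: HEK 293 cells stably expressing human TSHR with RO 20-1724 phosphodiesterase inhibitor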
# Conditions: HEK293-TSHR cells, cAMP HTRF ratio, 30 min; series mostly up to 91.7 µM
# Source text: NIH Chemical Genomics Center [NCGC]
# NIH Molecular Libraries Screening Centers Network [MLSCN]
# PI Name: Dr. Marvin Gershengorn, NIH
# Confirmation of Thyroid Stimulating Hormone Receptor Agonists
# TSH is an alpha/beta heterodimeric glycoprotein hormone secreted from the anterior pituitary gland which belongs to the glycoprotein hormone family. The actions of TSH are mediated by a seven-transmembrane receptor, which upon TSH binding couples preferentially to the G-alpha (s) protein (Gs), resulting in activation of adenylate cyclase and increase in cyclic adenosine 3', 5' monophosphate (cAMP). The TSH receptor (THSR) is mainly expressed in thyroid follicular cells and regulates their growth and function. Recombinant TSH is used to activate TSHR in patients with thyroid cancer receiving thyroid hormone suppression therapy and to screen for residual tumor after surgery, but it is expensive and must be administered intramuscularly. An orally active small molecule TSHR agonist would serve as an invaluable research tool for studying TSHR pharmacology and physiology, and would have multiple advantages in therapeutic settings. However, no selective small molecule agonist of the TSH receptor exists, and no small molecule screen for TSHR agonists has ever been reported.
# A confirmatory assay of putative TSHR agonists was conducted on a different TSHR transfected HEK 293 cell line, using an orthogonal detection technology to measure cAMP stimulation: antibody-based Homogeneous Time Resolved Fluorescence (HTRF).
# NCGC Assay Protocol Summary:
# Homogeneous Time Resolved Fluorescence (HTRF) cAMP Assay. HEK 293 cells stably transfected with a vector containing the TSHR and maintained under hygromycin selection were obtained from the laboratory of Dr. Marvin Gershengorn. Compounds were assayed using a HTRF cAMP detection kit (Cisbio) on the TSHR transfected cell line. Briefly, 750 cells were plated in 2.5 ul/well of complete media (DMEM containing 10 % FCS, and 100 uM RO 20-1724) in 1536 well solid bottom white plates and 23 nl/well compound in DMSO solution or controls was added. Following 30 minute incubation at room temperature, 2.5 ul/well of labeled d2 cAMP and 2.5 ul/well of anti-cAMP antibody (both diluted 1:20 in lysis buffer) were added to each well using a flying reagent dispenser (Aurora Discovery, San Diego) . Plates were measured using the Envision plate reader (PerkinElmer, Boston, MA) with excitation at 330 nm and emissions of 615 nm and 660 nm.
# Keywords: Thyroid-stimulating hormone TSH, TSHR, TSHR agonist, quantitative high throughput screening, qHTS, HTS, probe identification, CNG, cAMP, cyclic nucleotide gated ion channel PubChem
# Potency is the fitted concentration of half-maximal effect.
Compound,Potency,activation
CCOC(=O)COc1c(OC)cc(Cl)cc1C1Nc2ccccc2C(=O)N1c1ccccc1 (stereo not given),inactive,
CCN(c1ccccc1)S(=O)(=O)c1ccc(Oc2ccc(-n3ccnc3)cc2)nc1,,0.254% [at 0.00035 µM] (inactive)
COc1ccc(-c2nc3ccc(NC(C)=O)cc3c(=O)n2Cc2ccccc2)cc1COc1ccc(NC(C)=O)cc1,inactive,
COCCNC(=O)C(c1ccc(C)o1)N(C(=O)c1snc(C(N)=O)c1N)c1ccc(C)cc1 (stereo not given),,-0.472% [at 0.00035 µM] (inactive)
O=C(c1ccccc1O)N(Cc1ccco1)Cc1ccco1,inactive,
COC(=O)c1cc(NC2c3ccccc3C(=O)N2c2cccnc2)cc(C(=O)OC)c1 (stereo not given),,-0.103% [at 0.00035 µM] (inactive)
COc1ccc2c(c1OC)C(=O)N1c3ccccc3C(=O)N(c3ccccc3F)C21 (stereo not given),inactive,
CCOC(=O)COc1c(OC)cc(Cl)cc1C1Nc2ccccc2C(=O)N1c1ccc(F)cc1 (stereo not given),inactive,
O=C1c2ccccc2NC(c2ccccc2O)N1Cc1ccco1 (stereo not given),inactive,
COc1cccc(CN2C(=O)c3ccccc3NC2c2ccc(OC)c(COc3ccc(NC(C)=O)cc3)c2)c1 (stereo not given),6.31 µM (active),
Cc1sc2ncn(/N=C/c3cn(-c4ccccc4)nc3-c3ccccc3)c(=O)c2c1C,inactive,
CC(=O)N1CCCc2cc(S(=O)(=O)N(CC(C)C)CC(C)C)ccc21,,-0.0207% [at 0.00035 µM] (inactive)
COc1cc(C2Nc3ccccc3C(=O)N2c2ccccc2)c(Br)cc1OCC(=O)O (stereo not given),inactive,
COc1cc(OC)c(C(=O)N(Cc2ccco2)Cc2cccs2)cc1OC,inactive,
COc1ccc2c(c1)C1(Nc3ccccc3C(=O)N1c1ccccc1)C(=O)N2 (stereo not given),inactive,
NC(=O)c1nsc(C(=O)N(CC(=O)NCc2ccc3c(c2)OCO3)C2CCCC2)c1N,inactive,
Cc1cc(=O)[nH]c(SCCOc2ccc3c(c2)CCC3)n1,,0.323% [at 0.00035 µM] (inactive)
Cc1occc1-c1nnc(SCC(=O)Nc2ccccc2)n1C(C)c1ccccc1 (stereo not given),,0.0209% [at 0.00035 µM] (inactive)
COc1ccc(C2Nc3ccccc3C(=O)N2CCCN(C)C)cc1COc1ccc(NC(C)=O)cc1 (stereo not given),inactive,
COc1cccc(-c2nc(SC)nc3sc(C(=O)NC(C)(C)C)c(N)c23)c1,inactive,

Compound,Potency,activation
CCC(C)(C)n1nnnc1CN(Cc1ccco1)Cc1cc2cc3c(cc2[nH]c1=O)OCO3,,0.108% [at 0.00035 µM] (inactive)
CCOC(=O)COc1ccccc1C1Nc2ccccc2C(=O)N1c1cccc(Cl)c1 (stereo not given),inactive,
COC(=O)c1cc(C(=O)OC)cc(N2C(=O)CC(Sc3nc(C)cc(C)n3)C2=O)c1 (stereo not given),,-0.898% [at 0.00035 µM] (inactive)
COc1ccc(C2Nc3ccccc3C(=O)N2CCc2ccc(Cl)cc2Cl)cc1COc1ccc(NC(C)=O)cc1 (stereo not given),inactive,
COc1cc(C2Nc3ccccc3C(=O)N2c2ccc(Cl)cc2)c(Cl)cc1OCC(=O)O (stereo not given),inactive,
CCn1c(=O)c(C(=O)CN2CCCc3ccccc32)c(N)n(Cc2ccccc2)c1=O,inactive,
COc1ccc(CN2C(=O)c3ccccc3NC2c2ccc(OC)c(COc3ccc(NC(C)=O)cc3)c2)cc1 (stereo not given),3.16 µM (active),
COc1ccc(C2Nc3ccccc3C(=O)N2Cc2ccccc2)cc1CSc1ccccn1 (stereo not given),inactive,
COc1ccc(C2Nc3ccccc3C(=O)N2Cc2cccc(C(F)(F)F)c2)cc1COc1ccc(NC(C)=O)cc1 (stereo not given),4.47 µM (active),
COc1ccc(C2Nc3ccccc3C(=O)N2c2ccccc2)cc1COc1ccccn1 (stereo not given),inactive,
CCCN1C(=O)c2ccccc2NC1c1ccc(OC)c(COc2ccc([N+](=O)[O-])c(C)c2)c1 (stereo not given),inactive,
COc1ccc(-c2nc3ccccc3n2Cc2ccccc2)cc1COc1ccc(NC(C)=O)cc1,inactive,
COc1ccc(C2Nc3ccccc3C(=O)N2Cc2ccccc2)cc1COc1ccc(NC(C)=O)cc1 (stereo not given),7.08 µM (active) and 3.55 µM (active),
CCCCN1C(=O)c2ccccc2NC1c1ccc(OC)c(COc2ccc(NC(C)=O)cc2)c1 (stereo not given),20 µM (active),
Cc1ccccc1N1C(=O)c2ccccc2N2C(=O)c3ccccc3C12 (stereo not given),inactive,
COC(=O)COc1ccc(Cl)cc1C1Nc2ccccc2C(=O)N1c1ccc(OC)cc1 (stereo not given),inactive,
COc1cc(OC)cc(C(=O)N(Cc2ccco2)Cc2cccs2)c1,inactive,
Cc1nn(C)c(C)c1S(=O)(=O)N(CC(=O)Nc1ccccn1)c1ccc(C(C)C)cc1,,-0.155% [at 0.00035 µM] (inactive)
CC1(c2ccccn2)Nc2ccccc2-c2nc3ccccc3n21 (stereo not given),,-0.34% [at 0.00035 µM] (inactive)
O=C(c1cccs1)N(Cc1ccco1)c1ccc(O)cc1,inactive,
